About 79,000 compounds went through this panel and 15% of them were active in at least one assay; those are over-represented in the sample as a whole. Values without a mark were called inactive. Calls of active or inactive are those of the source. No stated cut-off is given here; in the data, active means growth inhibition above about 70%; inactive means the rest. Where a SMILES comes first, the peptide text is derived from it. [ ]: non-standard residue; d: D form. The star is where a group is joined. Cbz = O=C(OCc1ccccc1)*; Nva = CCC[CH](N)C(=O)O
Key:
[1] = NCI Yeast Anticancer Drug Screen. Data for the rad50 strain (AID 155);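 further: 0% = growth of vehicle-only cultures of the same strain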; details: S. cerevisiae rad50 strain growth inhibition; at 50.0 µM; active compounds read high
Outline: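 Inhibition values express reduced yeast growth in compound-treated cultures relative to vehicle-treated controls.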

[2] = NCI Yeast Anticancer Drug Screen. Data for the mec2-1 strain (AID 157); details: S. cerevisiae mec2-1 strain, at 50.0 µM, active compounds read high
Outline: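 Each compound was tested on mec2-1 yeast, a strain altered in DNA damage repair or cell cycle control. Growth inhibition is reported relative to vehicle.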

[3] = NCI Yeast Anticancer Drug Screen. Data for the sgs1 mgt1 strain (AID 161);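 further: 0% = growth of cultures given vehicle only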; details: S. cerevisiae sgs1 mgt1 strain, at 50.0 µM, active compounds read high
Outline: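 Genetically altered yeast, compound exposure, growth inhibition relative to vehicle.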

[4] = NCI Yeast Anticancer Drug Screen. Data for the cln2 rad14 strain (AID 165);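 further: 0% = growth equal to vehicle treated cultures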; details: S. cerevisiae cln2 rad14 strain, at 50.0 µM, active compounds read high
Outline: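 Test compounds were added to cln2 rad14 yeast cultures; inhibition of growth was then determined by comparison with vehicle treatment.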

[5] = NCI Yeast Anticancer Drug Screen. Data for the bub3 strain (AID 167); details: S. cerevisiae bub3 mutant strain, at 50.0 µM, active compounds read high
Outline: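 Steps: expose the mutant yeast strain to compound; grow alongside vehicle-treated cultures; measure growth; express inhibition against the vehicle cultures.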

[6] = NCI Yeast Anticancer Drug Screen. Data for the mlh1 rad18 strain (AID 175); details: S. cerevisiae mlh1 rad18 strain growth inhibition; at 50.0 µM; active compounds read high
Outline: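 Inhibition values reflect reduced growth of mutant yeast versus vehicle-treated controls following compound exposure; the mutations affect DNA damage repair.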

Row | SMILES | growth inhibition [1] | growth inhibition [2] | growth inhibition [3] | growth inhibition [4] | growth inhibition [5] | growth inhibition [6]
1 | N#Cc1ccc(CC(=O)O)cc1 | 25.2% | -16.5% | 6.9% | 0.35% | -7.95% | -7.75%
2 | COCC(N=CN1CCCc2ccccc2[C@@H]1CCCCl)C(C)(C)C (stereo partly specified) | -6.6% | 10.1% | 25.9% | 19.7% | 19.9% | 13.1%
3 | O=C(CCN1CCCCC1)c1cc(Cl)ccc1Cl | 88.4% (active) | 68.4% | 93.1% (active) | 62.5% | 91% (active) | 80.2% (active)
4 | CC1=C(C(=O)OC2CC3CCC2(C)C3(C)C)C2Nc3ccccc3N(C)C2O1 (stereo unspecified) | -4.75% | -8.8% | -3.65% | -3.2% | -8.4% | 6.95%
5 | CC(=O)OC1C(C)OC(n2cnc3c(=O)[nH]cnc32)C(OC(C)=O)C1OC(C)=O (stereo unspecified) | 37.1% | 9.25% | 16.4% | -7.3% | 6.25% | 27.8%
6 | O=C(O)Cc1ccc([N+](=O)[O-])cc1 | 21.1% | -11.3% | 36.1% | 15.2% | 12.8% | 4.75%
7 | Cc1cnc2cc(Cl)ccc2c1NCCN(CC(C)C)CC(C)C | -11% | 0.7% | -10.6% | -22.5% | 0.05% | -30.8%
8 | CCCCCCCCCCCCCCCC(=O)OCC(O)CO (stereo unspecified) | -28.4% | -0.35% | -6.25% | -167% | -11% | 1.1%
9 | N#CCc1c(-c2ccccn2)[nH]c2ccccc12 | 9.25% | 1.35% | -3% | 18.8% | -11.2% | 12%
10 | COC(=O)c1nc(N)nc(C(=O)OC)c1C(=O)C(C)(C)C | -11.1% | -10.8% | -25.9% | -23.6% | -41.6% | -28.8%
11 | CCCCCCC(=O)c1ccc2ccccc2c1O | 1.6% | -14.8% | 0.55% | -23.9% | 8.8% | -2.55%
12 | COC(=O)C1=C(C)C(=O)[C@]23C(CCCC[C@H]12)C(=O)[C@H](C(=O)OC)C3C (stereo partly specified) | -19.7% | -31.2% | -11% | -20.9% | -13.9% | 16.1%
13 | C=CCOC(=O)CC(=O)OCC=C | 0.6% | 1.7% | 0.35% | -4% | 3.05% | -5.9%
14 | O=c1oc(-c2ccccc2)nc2c1CCCS2 | -1.2% | -0.95% | -5.65% | 1.85% | -8.25% | -3.05%
15 | CCCCCCCCCCCCCCCC[N+](C)(C)CCN=[N+]=[N-] | 99.4% (active) | 99.7% (active) | 99.7% (active) | 99.2% (active) | 99.5% (active) | 99.5% (active)
16 | CN1C/C(=C\c2ccco2)c2nc(N)nc(-c3ccco3)c2C1 | -6.15% | -3.35% | 8.9% | 35.5% | 6.85% | -4.15%
17 | Cc1ccc(N=Nc2cc(C)c(N)cc2N)c(S(=O)(=O)O)c1 | -33.3% | -5.35% | -16.4% | -38.5% | 3.45% | -24.5%
18 | O=C1C2Cc3ccccc3CN2C(=O)N1CN1CCN(CN2C(=O)C3Cc4ccccc4CN3C2=O)CC1 (stereo unspecified) | -13.1% | -0.05% | -16.6% | -10.9% | -28.6% | -5.8%
19 | C=CCOc1ccc2cc(Br)ccc2c1 | 3.85% | -2.55% | 6.3% | -24.1% | 4.4% | 14.9%
20 | CCCCOP(=O)(OCCCC)/C(C#N)=C/c1ccc(C)o1 | -21.2% | -40.8% | -4.85% | -35.4% | -4.7% | 10.1%
21 | CC(=N\N=C(c1ccccc1)c1ccccc1)/C(C)=N/N=C(c1ccccc1)c1ccccc1 | -22.1% | -8.15% | -13.8% | -9% | -1.15% | -17.8%

Row | SMILES | growth inhibition [1] | growth inhibition [2] | growth inhibition [3] | growth inhibition [4] | growth inhibition [5] | growth inhibition [6]
22 | O=C(C[n+]1cc(Br)cc(Br)c1)c1ccc(Cl)cc1 | -9.6% | -15.8% | -13% | -13.8% | -30.1% | -7.9%
23 | O=C(CN1CCCCC1)NC(=O)c1ccccc1 | -8.8% | -11.6% | -7.8% | -9.15% | 0.65% | -7.5%
24 | O=C(O)c1cc(=O)[nH]c2ccccc12 | -10.1% | -5.7% | 8% | -0.95% | 1.7% | 14.9%
25 | N/N=C1/C(=N/O)CCc2nonc21 | 6.15% | 6.5% | 3.5% | -8.3% | -7.45% | -27.1%
26 | CCC1COS(=O)(=O)CS(=O)(=O)O1 (stereo unspecified) | -27.6% | -16.2% | -3.35% | -40.9% | 11.8% | 3.1%
27 | O=C(O)CCc1ccc(-c2ccccc2)[nH]1 | -14.3% | -6.95% | -11.7% | 1.35% | -29.1% | -16.6%
28 | CC(C)CC(NC(=O)CN1C(=O)c2ccccc2C1=O)C(=O)O (stereo unspecified) | -10.3% | -41.6% | 7.4% | 3.2% | -17% | -24.1%
29 | S=C(OCCCCCn1cnc2c(=S)nc[nH]c21)Oc1ccccc1 | -13% | 16% | 7.1% | -45.8% | -5.25% | -12.7%
30 | CCCC(NC(=O)OCc1ccccc1)C(=O)NC(CCSC)C(N)=O (stereo unspecified) (Cbz-[Nva]-Met-NH2; configuration not given here) | 28.2% | -5.35% | -5.95% | 5.6% | -4.6% | -27.9%
31 | [N-]=[N+]=NC(=O)c1cccc2c1Cc1ccccc1-2 | 8.85% | 0.75% | -4.05% | -40.9% | -11.5% | -0.4%
32 | CCCc1cccc[n+]1CC(=O)c1ccccc1 | 5.65% | 11.1% | 4.95% | -51.5% | 25.4% | -1.65%
33 | CCC12CC(=O)CCC1CCc1ccc(OC)c(OC)c12 (stereo unspecified) | -14.6% | 15.9% | -2.4% | -7.2% | 18.4% | 22.2%
34 | CCCCCCCCCO/N=C\c1c2c(O)c3c(O)c(C)c4c(c3c1O)C(=O)C(C)(O/C=C\C(OC)C(C)C(OC(C)=O)C(C)C(O)C(C)C(O)C(C)/C=C\C=C(\C)C(=O)N2)O4 (stereo unspecified) | -1.15% | 19.9% | 11.5% | -13.9% | -6.6% | 30.8%
35 | O=C1c2cc(Cl)ccc2-n2c(noc2=O)C2CSCN12 (stereo unspecified) | -8% | -10.3% | -21% | 8.85% | -18.3% | 11.6%
36 | CC(C)(C)c1cc[n+](C[n+]2ccc(C(C)(C)C)cc2)cc1 | 4.8% | -12.2% | -0.45% | -13.4% | -22.9% | -5%
37 | COc1ccc(Cl)cc1/C=C\C=N\OCC(=O)O | 5.2% | 1.85% | 1.05% | -43.6% | -5.85% | 7.25%
38 | C=CCC(C)C(=O)NNC(=O)C(C)CC=C (stereo unspecified) | -11.8% | -9.15% | -1.85% | -13.3% | -12.2% | 11.8%
39 | CCOC(=O)NC1OC(C(N)=O)C(O)C(O)C1O (stereo unspecified) | 2.25% | -5.7% | 3.4% | -33.3% | 4.5% | 1.4%
40 | CN1c2ccccc2N(C(=O)c2ccccc2)C(CC(=O)O)c2cccn21 (stereo unspecified) | -22.4% | -40.5% | -33.1% | 23.8% | -45% | -16.3%
41 | Nc1ccc2ccccc2c1Cl | -9.05% | -38.5% | -11.4% | 6% | -44.4% | -11.3%

Reference: PubChem BioAssay (NCI)
